# Experimental data from PubChem BioAssay (EPA / NIEHS).
# Several values for one entry are separate records, joined by “and”; a condition that tells them apart may be missing. Equal values may be shown once. Inconclusive results are not listed. Where a structure was tested more than once in an assay, its records may differ in their call. Activity calls are given as the source filed them. The calls were made as follows: active = hit-call score of the fitted dose curve at least 0.9, where 1 is the maximum; inconclusive = response in the unintended direction; inactive = score below 0.9.
# Legend:
# [1] = biological target: rat Neurokinin-1 Receptor (NK1), Tacr1 (gene 24807) (UniProt P14600); assay: NVS_GPCR_rNK1: NovaScreen (NVS) G Protein-Coupled Receptor Assay for rat Neurokinin-1 Receptor (NK1) (AID 2283309)
# Sequence of rat Neurokinin-1 Receptor (NK1), Tacr1 (gene 24807) (P14600 whole entry, looked up): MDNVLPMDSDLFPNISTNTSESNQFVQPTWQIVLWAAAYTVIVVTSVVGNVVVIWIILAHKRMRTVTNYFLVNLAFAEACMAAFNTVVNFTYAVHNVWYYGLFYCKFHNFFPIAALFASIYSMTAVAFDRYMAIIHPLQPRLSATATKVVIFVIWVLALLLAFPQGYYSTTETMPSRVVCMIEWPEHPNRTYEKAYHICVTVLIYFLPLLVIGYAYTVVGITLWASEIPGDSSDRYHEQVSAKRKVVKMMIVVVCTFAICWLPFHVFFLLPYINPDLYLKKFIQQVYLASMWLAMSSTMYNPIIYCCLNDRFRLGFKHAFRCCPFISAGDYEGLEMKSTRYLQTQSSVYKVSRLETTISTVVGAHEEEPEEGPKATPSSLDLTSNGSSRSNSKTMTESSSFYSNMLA
# Method in brief: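 Competitive radioligand binding to NK1 in rat submaxillary membranes, 1 h incubation, filtration and scintillation read-out. Compounds first screened at 25 uM in duplicate, then concentration-response for actives; signal loss relative to DMSO.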
# Adra2b (gene 24174) = Adra2b (gene 24174) (UniProt P19328); assay: NVS_GPCR_rmAdra2B: NovaScreen (NVS) G Protein-Coupled Receptor Assay for hybird cells Adrenergic, Alpha 2B Receptor (Adra2B) (AID 2283306)
# Sequence of Adra2b (gene 24174) (P19328 whole entry, looked up): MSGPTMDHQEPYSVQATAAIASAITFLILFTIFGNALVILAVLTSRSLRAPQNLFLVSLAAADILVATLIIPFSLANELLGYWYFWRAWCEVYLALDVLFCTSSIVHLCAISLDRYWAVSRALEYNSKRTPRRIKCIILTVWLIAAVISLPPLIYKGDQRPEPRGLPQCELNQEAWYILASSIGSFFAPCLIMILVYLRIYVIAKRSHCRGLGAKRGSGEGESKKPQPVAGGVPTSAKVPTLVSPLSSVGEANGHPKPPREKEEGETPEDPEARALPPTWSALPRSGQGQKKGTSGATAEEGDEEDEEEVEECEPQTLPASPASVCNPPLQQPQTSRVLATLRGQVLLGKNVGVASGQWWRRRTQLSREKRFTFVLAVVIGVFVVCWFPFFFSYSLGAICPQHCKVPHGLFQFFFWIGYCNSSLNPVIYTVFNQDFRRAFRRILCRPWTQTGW
# Method in brief: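 Compounds screened first at 25 uM in duplicate, with actives followed up in concentration-response; specific radioligand displacement from hybrid neuroglioma/blastoma cell membrane preparations measured by filter scintillation counting after 1 h, normalized to DMSO.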
# [2] = biological target: rat Gamma-Aminobutyric Acid Type B Receptor (GABBR), Gabbr1 (gene 81657) (UniProt Q9Z0U4); assay: NVS_GPCR_rGABBR: NovaScreen (NVS) G Protein-Coupled Receptor Assay for rat Gamma-Aminobutyric Acid Type B Receptor (GABBR) (AID 2283301)
# Sequence of rat Gamma-Aminobutyric Acid Type B Receptor (GABBR), Gabbr1 (gene 81657) (Q9Z0U4 whole entry, looked up): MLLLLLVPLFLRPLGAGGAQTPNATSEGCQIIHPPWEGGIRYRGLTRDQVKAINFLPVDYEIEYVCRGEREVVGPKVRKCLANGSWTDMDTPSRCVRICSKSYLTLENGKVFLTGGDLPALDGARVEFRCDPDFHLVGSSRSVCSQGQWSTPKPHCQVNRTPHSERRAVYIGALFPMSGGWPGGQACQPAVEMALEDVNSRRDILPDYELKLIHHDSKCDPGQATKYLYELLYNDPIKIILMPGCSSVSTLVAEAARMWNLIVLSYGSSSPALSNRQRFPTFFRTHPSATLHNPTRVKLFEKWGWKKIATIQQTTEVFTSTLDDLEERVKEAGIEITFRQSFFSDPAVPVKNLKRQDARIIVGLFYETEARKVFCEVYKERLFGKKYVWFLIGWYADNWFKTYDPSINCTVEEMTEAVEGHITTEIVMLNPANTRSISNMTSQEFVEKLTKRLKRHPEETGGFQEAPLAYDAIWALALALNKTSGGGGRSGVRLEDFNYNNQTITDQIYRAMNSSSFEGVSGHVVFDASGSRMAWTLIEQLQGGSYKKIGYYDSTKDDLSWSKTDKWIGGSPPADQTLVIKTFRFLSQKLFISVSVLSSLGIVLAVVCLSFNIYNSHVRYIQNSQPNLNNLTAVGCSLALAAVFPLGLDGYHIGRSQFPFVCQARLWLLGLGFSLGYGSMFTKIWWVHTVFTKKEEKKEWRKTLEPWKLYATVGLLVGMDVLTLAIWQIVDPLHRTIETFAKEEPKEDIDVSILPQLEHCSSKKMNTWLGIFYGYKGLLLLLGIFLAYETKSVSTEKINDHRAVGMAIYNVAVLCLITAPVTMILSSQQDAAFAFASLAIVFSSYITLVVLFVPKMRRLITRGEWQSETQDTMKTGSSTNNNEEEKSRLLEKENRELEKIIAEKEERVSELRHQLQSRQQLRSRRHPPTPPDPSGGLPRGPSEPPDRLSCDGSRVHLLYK
# Method in brief: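 Rat cortical membrane preparation, competitive radioligand binding for 1 h with filtration and scintillation readout. Actives from duplicate single-point 25 uM screening proceeded to concentration series with 50 uM top concentration.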
# [3] = biological target: guinea pig Serotonin, 5-Hydroxytryptamine Receptor 4 (5HT4), HTR4 (gene 100135548) (UniProt O70528); assay: NVS_GPCR_g5HT4: NovaScreen (NVS) G Protein-Coupled Receptor Assay for guinea pig Serotonin, 5-Hydroxytryptamine Receptor 4 (5HT4) (AID 2283294)
# Sequence of guinea pig Serotonin, 5-Hydroxytryptamine Receptor 4 (5HT4), HTR4 (gene 100135548) (O70528 whole entry, looked up): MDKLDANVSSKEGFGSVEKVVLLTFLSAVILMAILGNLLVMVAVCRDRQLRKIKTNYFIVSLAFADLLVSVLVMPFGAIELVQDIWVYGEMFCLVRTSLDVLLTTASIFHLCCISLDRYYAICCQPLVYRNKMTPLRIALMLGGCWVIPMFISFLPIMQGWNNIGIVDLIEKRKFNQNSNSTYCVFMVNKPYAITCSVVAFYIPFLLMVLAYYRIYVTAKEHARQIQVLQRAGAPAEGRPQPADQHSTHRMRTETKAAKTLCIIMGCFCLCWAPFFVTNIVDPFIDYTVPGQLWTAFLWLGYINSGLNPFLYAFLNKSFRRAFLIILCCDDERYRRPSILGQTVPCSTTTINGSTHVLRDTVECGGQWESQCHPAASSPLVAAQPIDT
# Method in brief: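 Compounds first screened in duplicate at 25 uM, actives followed up in concentration series. Binding measured as displacement of specific radioligand from guinea pig striatal membranes, 1 h, filter-based scintillation read-out versus DMSO baseline.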
# [4] = biological target: rat Adrenergic, Alpha 1A Receptor (Adra1A), Adra1a (gene 29412) (UniProt P43140); assay: NVS_GPCR_rAdra1A: NovaScreen (NVS) G Protein-Coupled Receptor Assay for rat Adrenergic, Alpha 1A Receptor (Adra1A) (AID 2283296)
# Sequence of rat Adrenergic, Alpha 1A Receptor (Adra1A), Adra1a (gene 29412) (P43140 whole entry, looked up): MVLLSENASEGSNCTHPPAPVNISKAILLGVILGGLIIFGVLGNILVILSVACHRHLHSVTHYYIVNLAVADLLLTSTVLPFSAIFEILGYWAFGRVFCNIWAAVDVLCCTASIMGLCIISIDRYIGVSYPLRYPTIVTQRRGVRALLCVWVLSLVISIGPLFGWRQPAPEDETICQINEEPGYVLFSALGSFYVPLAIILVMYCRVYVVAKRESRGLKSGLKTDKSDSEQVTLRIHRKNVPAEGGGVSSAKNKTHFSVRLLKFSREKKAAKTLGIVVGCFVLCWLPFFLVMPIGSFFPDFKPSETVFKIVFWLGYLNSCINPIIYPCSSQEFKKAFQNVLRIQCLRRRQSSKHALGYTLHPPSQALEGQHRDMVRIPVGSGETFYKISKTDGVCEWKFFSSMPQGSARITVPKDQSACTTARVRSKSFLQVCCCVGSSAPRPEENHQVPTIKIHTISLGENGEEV
# Experimental: (§1) NVS_GPCR_rAdra1A is a biochemical, single-readout assay that uses extracted gene-proteins from Rat cortical membranes (pretreated with chlorethyl clonidine-CEC) in a tissue-based cell-free assay. Measurements were taken 1 hour after chemical dosing in a 48-well plate.NVS_GPCR_rAdra1A is one of one assay component(s) measured or calculated from the NVS_GPCR_rAdra1A assay. It is designed to make measurements of radioligand binding, a form of binding reporter, as detected with scintillation counting signals by Filter-based radiodetection technology.Data from the assay component NVS_GPCR_rAdra1A was analyzed into 1 assay endpoint. This assay endpoint, NVS_GPCR_rAdra1A, was analyzed in the positive analysis fitting direction relative to DMSO as the negative control and baseline of activity. Using a type of binding reporter, loss-of-signal activity can be used to understand changes in the binding as they relate to the gene Adra1a. Furthermore, this assay endpoint can be referred to as a primary readout, because the performed assay has only produced 1 assay endpoint. To generalize the intended target to other relatable targets, this assay endpoint is annotated to the gpcr intended target family, where the subfamily is rhodopsin-like receptor. […]
# [5] = biological target: Metabotropic glutamate receptor 1 (Rattus norvegicus) (UniProt P23385); assay: NVS_GPCR_rmMGluR1: NovaScreen (NVS) G Protein-Coupled Receptor Assay for rat Glutamate Metabotropic Receptor 1 (MGluR1) (AID 2283305)
# Sequence of Metabotropic glutamate receptor 1 (Rattus norvegicus) (P23385 whole entry, looked up): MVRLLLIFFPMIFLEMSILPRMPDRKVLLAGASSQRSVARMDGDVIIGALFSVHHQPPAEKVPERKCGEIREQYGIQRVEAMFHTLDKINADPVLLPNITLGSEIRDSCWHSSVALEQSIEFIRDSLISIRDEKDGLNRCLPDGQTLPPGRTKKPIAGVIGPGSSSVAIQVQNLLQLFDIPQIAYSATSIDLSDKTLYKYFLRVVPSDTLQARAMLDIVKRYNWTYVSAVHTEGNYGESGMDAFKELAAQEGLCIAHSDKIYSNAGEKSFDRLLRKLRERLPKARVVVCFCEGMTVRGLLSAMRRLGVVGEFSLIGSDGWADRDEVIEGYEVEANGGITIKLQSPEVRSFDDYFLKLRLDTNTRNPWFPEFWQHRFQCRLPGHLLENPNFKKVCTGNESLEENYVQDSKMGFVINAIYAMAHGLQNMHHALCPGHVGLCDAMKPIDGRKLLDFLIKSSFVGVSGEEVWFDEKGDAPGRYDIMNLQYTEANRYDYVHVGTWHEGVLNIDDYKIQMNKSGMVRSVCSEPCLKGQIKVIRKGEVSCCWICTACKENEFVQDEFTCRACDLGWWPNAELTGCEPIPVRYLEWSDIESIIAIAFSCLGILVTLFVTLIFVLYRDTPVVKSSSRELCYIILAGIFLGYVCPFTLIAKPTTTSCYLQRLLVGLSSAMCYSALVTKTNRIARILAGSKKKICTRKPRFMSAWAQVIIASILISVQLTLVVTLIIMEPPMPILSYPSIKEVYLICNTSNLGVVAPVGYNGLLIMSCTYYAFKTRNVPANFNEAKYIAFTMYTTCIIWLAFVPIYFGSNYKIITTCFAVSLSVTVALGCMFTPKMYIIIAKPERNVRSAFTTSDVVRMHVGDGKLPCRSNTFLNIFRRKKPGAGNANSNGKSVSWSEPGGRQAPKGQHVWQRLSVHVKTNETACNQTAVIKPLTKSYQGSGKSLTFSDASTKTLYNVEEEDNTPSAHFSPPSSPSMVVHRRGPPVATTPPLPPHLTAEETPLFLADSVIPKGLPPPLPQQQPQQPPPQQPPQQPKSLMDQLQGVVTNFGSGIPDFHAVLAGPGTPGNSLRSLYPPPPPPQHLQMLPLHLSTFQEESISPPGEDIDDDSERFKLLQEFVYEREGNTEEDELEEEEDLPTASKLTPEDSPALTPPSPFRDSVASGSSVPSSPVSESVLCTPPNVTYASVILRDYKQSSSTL
# Experimental: as §1, with “NVS_GPCR_rmMGluR1” for “NVS_GPCR_rAdra1A”, “cerebellum” for “cortical membranes (pretreated with chlorethyl clonidine-CEC)”, “96-well plate.NVS_GPCR_rmMGluR1” for “48-well plate.NVS_GPCR_rAdra1A”, “NVS_GPCR_rmMGluR1,” for “NVS_GPCR_rAdra1A,”, “Grm1.” for “Adra1a.”, “metabotropic glutamate” for “rhodopsin-like”
# [6] = biological target: rat Adrenergic Receptor, Alpha 2 (Adra2), Non-selective Binding, Adra2a (gene 25083) (UniProt P22909); assay: NVS_GPCR_rAdra2_NonSelective: NovaScreen (NVS) G Protein-Coupled Receptor Assay for rat Adrenergic Receptor, Alpha 2 (Adra2), Non-selective Binding (AID 2283299)
# Sequence of rat Adrenergic Receptor, Alpha 2 (Adra2), Non-selective Binding, Adra2a (gene 25083) (P22909 whole entry, looked up): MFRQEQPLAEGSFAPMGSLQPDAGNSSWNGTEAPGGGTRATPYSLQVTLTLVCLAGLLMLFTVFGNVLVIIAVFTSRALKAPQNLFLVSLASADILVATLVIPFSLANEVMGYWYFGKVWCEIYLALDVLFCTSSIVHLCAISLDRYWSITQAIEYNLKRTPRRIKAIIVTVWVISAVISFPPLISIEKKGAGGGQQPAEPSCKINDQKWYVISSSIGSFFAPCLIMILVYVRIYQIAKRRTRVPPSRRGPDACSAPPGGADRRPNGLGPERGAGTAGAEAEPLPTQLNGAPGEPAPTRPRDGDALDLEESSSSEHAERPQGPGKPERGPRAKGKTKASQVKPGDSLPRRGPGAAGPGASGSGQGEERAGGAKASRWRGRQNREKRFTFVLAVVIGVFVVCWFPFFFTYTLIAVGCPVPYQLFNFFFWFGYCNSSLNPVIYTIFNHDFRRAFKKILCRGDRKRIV
# Experimental: NVS_GPCR_rAdra2_NonSelective is a biochemical, single-readout assay that uses extracted gene-proteins from Rat cortical membranes in a tissue-based cell-free assay. Measurements were taken 1.25 hours after chemical dosing in a 48-well plate.NVS_GPCR_rAdra2_NonSelective is one of one assay component(s) measured or calculated from the NVS_GPCR_rAdra2_NonSelective assay. It is designed to make measurements of radioligand binding, a form of binding reporter, as detected with scintillation counting signals by Filter-based radiodetection technology.Data from the assay component NVS_GPCR_rAdra2_NonSelective was analyzed into 1 assay endpoint. This assay endpoint, NVS_GPCR_rAdra2_NonSelective, was analyzed in the positive analysis fitting direction relative to DMSO as the negative control and baseline of activity. Using a type of binding reporter, loss-of-signal activity can be used to understand changes in the binding as they relate to the gene Adra2a. Furthermore, this assay endpoint can be referred to as a primary readout, because the performed assay has only produced 1 assay endpoint. To generalize the intended target to other relatable targets, this assay endpoint is annotated to the gpcr intended target family, where the subfamily is rhodopsin-like receptor.
# Binding assays used specific radioligands (tritiated, iodinated) with non-radioactive competitive displacement ligands in agonist or antagonist protocols (as indicated) and various reference compounds and inhibitors to titrate specific binding to receptors and transporters. Most enzyme assays (CYPs, kinases, phosphatases, proteases, HDACs) used recombinant protein and specific substrates (fluorescence mostly, some colorimetric and radioactive) and inhibitors, followed by a biochemical separation of substrate and product. All assays for the biochemical HTS were initially run in duplicate at a single concentration (10 uM for CYP450 assays and 25 uM for all others). […] Each assay was run with positive and negative controls, and concurrent controls on every plate. The follow-up (secondary) screen tested active chemical-pairs in concentration series, as well as a few additional assays not tested in the primary screen, some selected negative inactives, and several cases re-run in the concentration series for confirmatory purposes.
# [7] = biological target: rat Neurokinin-3 Receptor (NK3), Tacr3 (gene 24808) (UniProt P16177); assay: NVS_GPCR_rNK3: NovaScreen (NVS) G Protein-Coupled Receptor Assay for rat Neurokinin-3 Receptor (NK3) (AID 2283310)
# Sequence of rat Neurokinin-3 Receptor (NK3), Tacr3 (gene 24808) (P16177 whole entry, looked up): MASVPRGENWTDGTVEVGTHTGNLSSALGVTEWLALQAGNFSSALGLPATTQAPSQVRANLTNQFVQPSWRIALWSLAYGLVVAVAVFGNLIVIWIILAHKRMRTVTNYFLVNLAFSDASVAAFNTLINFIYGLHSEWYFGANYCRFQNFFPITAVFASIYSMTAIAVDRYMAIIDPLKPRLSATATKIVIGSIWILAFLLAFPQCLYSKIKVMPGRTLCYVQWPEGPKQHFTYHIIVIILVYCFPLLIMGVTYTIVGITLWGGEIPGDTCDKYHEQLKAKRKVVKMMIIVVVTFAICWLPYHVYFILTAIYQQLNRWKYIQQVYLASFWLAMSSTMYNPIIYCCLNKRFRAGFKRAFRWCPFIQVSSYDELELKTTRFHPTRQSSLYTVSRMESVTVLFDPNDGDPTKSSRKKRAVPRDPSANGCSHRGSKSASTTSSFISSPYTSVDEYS
# Method in brief: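 Filter-based radioligand displacement on rat cortex membrane preparations, read by scintillation 2 h post-dose. Chemicals first tested in duplicate at 25 uM; actives followed up in concentration series with a 50 uM maximum.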
# [8] = biological target: rat Histamine Receptor (H3), Hrh3 (gene 85268) (UniProt Q9QYN8); assay: NVS_GPCR_rH3: NovaScreen (NVS) G Protein-Coupled Receptor Assay for rat Histamine Receptor (H3) (AID 2283303)
# Method in brief: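 Filter-binding radioligand competition on rat forebrain membranes, 1 h incubation; compounds screened at 25 µM in duplicate and followed in concentration series to 50 µM, loss of bound signal vs DMSO.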
# [9] = biological target: rat Adrenergic Receptor, Beta (Adrb), Non-selective Binding, Adrb1 (gene 24925) (UniProt P18090); assay: NVS_GPCR_rAdrb_NonSelective: NovaScreen (NVS) G Protein-Coupled Receptor Assay for rat Adrenergic Receptor, Beta (Adrb), Non-selective Binding (AID 2283298)
# Method in brief: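 Rat cortical membranes incubated 1 h with beta-adrenergic radioligand and test chemical; bound ligand measured by filtration and scintillation counting. Screen at 25 uM duplicate, then concentration series with 50 uM maximum; loss of signal versus DMSO.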
smiles,measurement,setting,value
C#C[C@]1(O)CC[C@H]2[C@@H]3CCC4=CC(=O)CC[C@@H]4[C@H]3CC[C@@]21CC,outcome,[1],inactive
C[C@]12C[C@H](O)[C@H]3[C@@H](CCC4=CC(=O)CC[C@@]43C)[C@@H]1CC[C@@H]2C(=O)CO,outcome,Adra2b (gene 24174),inactive
COC(=O)c1ccccc1S(=O)(=O)NC(=O)Nc1nc(OC(F)F)cc(OC(F)F)n1,outcome,[2],inactive
Oc1ccc(C(c2ccc(O)cc2)C(Cl)(Cl)Cl)cc1,AC50,[3],2.7 µM (active)
same,AC50,[1],39.4 µM (active)
C=CCOC(Cn1ccnc1)c1ccc(Cl)cc1Cl (stereo not given),AC50,[3],5.39 µM (active)
same,AC50,[4],17.3 µM (active)
same,AC50,Adra2b (gene 24174),6.96 µM (active)
same,AC50,[1],37.8 µM (active)
CCCCOCCOCCOCc1cc2c(cc1CCC)OCO2,outcome,[5],inactive
C[C@]12CC[C@@H]3c4ccc(O)cc4C[C@@H](CCCCCCCCCS(=O)CCCC(F)(F)C(F)(F)F)[C@H]3[C@@H]1CC[C@@H]2O (stereo not given in full),outcome,[1],inactive
S=C([S-])NCCNC(=S)[S-].[Mn+2],AC50,[3],25 µM (active)
same,outcome,[6],inactive
same,outcome,[7],inactive
O=C(c1ccc(O)cc1O)c1ccc(O)cc1O,outcome,[5],inactive
CC(C)(c1ccc(O)cc1)c1ccc(O)cc1,AC50,[3],10.4 µM (active) and 24.2 µM (active) and 15.1 µM (active)
same,outcome,[6],inactive
same,outcome,Adra2b (gene 24174),inactive
CCCOC(=O)NCCCN(C)C,AC50,[8],18.1 µM (active)
CCOC(=O)[C@H](C)Oc1ccc(Oc2nc3ccc(Cl)cc3o2)cc1,outcome,[9],inactive
S=C(S)NCCNC(=S)S.[Mn+2].[S-]C([S-])=NCCN=C([S-])[S-].[Zn+2],AC50,[3],31.1 µM (active)
same,outcome,[3],inactive
same,AC50,[6],12.5 µM (active) and 15.4 µM (active)
same,outcome,[6],inactive
same,outcome,[7],inactive
